Test results: the supplement of paper PMC10646978
± gives the standard deviation.

What was measured:
Conditions in all cases: modulator concentration 10 µM
[1] = system: RAW-Dual (murine macrophage reporter line); test: NF-kB reporter (SEAP) activity fold change vs agonist alone; higher = enhanced NF-kB activity
Outline: (§1)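 Compound reached 10 μM final in each well by pin transfer, onto RAW-Dual murine macrophage reporter cells seeded at 50 000 per well in 384-well plates. After 1 hour at 37 °C, the cells were stimulated overnight with a PRR agonist. SEAP in the supernatant was read with QUANTI-Blue at 620 nm absorbance for NF-κB, and Lucia luciferase was read with QUANTI-Luc luminescence for IRF. Each signal was turned into fold change against the mean agonist-only control on the same plate, and two replicate plates were averaged with propagated errors.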

[2] = system: RAW-Dual (murine macrophage reporter line); test: IRF reporter (Lucia luciferase) activity fold change vs agonist alone; higher = enhanced IRF activity
Outline: as §1

[3] = system: RAW-Dual (murine macrophage reporter line); test: viability score (confluency relative to resting cells, overnight) (fraction); higher = more viable, active = viable (0.7 or more)
Outline: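 RAW-Dual macrophages in 384-well plates were exposed overnight to compound at 10 μM final. Confluency was imaged with IncuCyte, and two confluency masks were generated with IncuCyte software over all imaged wells. The viability score is confluency expressed relative to resting cells. Compounds were called viable if both masks exceeded 70% of resting cells.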

[4] = agonist: CpG ODN 1826 0.5 ug/mL

| SMILES | NF-kB reporter [1, 4] | NF-kB reporter ([1]; agonist: LPS 0.1 ug/mL) | NF-kB reporter ([1]; agonist: MPLA […]) | IRF reporter ([2]; agonist: 3'3'-cGAMP 10 ug/mL) | IRF reporter ([2]; agonist: LPS 0.1 ug/mL) | IRF reporter ([2]; agonist: MPLA […]) | viability score [3] |
| --- | --- | --- | --- | --- | --- | --- | --- |
| O=C(C=Cc1ccccc1)NC(NC(=S)Nc1ccc(Cl)cc1)C(Cl)(Cl)Cl (stereo not drawn) | 1.16 ± 0.11 | 0.783 ± 0.11 | 5.38 ± 0.2 | 0.404 ± 0.07 | 0.804 ± 0.036 | 1.74 ± 0.19 | 0.166 (inactive) |
| Oc1ccccc1-c1cc(C(F)(F)F)on1 | 1.02 ± 0.08 | 0.982 ± 0.068 | 0.956 ± 0.096 | 0.349 ± 0.023 | 1.06 ± 0.066 | 1.12 ± 0.1 | 0.361 (inactive) |
| CC(Cc1ccccc1)NC(=O)C1COc2ccccc2O1 (stereo not drawn) | 0.662 ± 0.13 | 1.12 ± 0.09 | 1.13 ± 0.14 | 0.979 ± 0.048 | 0.965 ± 0.13 | 1.15 ± 0.12 | 0.919 (active) |
| COc1cc(O)c(C(=O)Nc2nc(C(=O)NCCN(C(C)C)C(C)C)cs2)cc1OC.Cl.O.O.O | 1.01 ± 0.098 | 0.966 ± 0.13 | 0.968 ± 0.022 | 0.96 ± 0.064 | 1 ± 0.11 | 1.05 ± 0.18 | 0.997 (active) |
| CCCOc1cccc(C=C2N=C(c3ccc(Cl)c([N+](=O)[O-])c3)OC2=O)c1 | 0.993 ± 0.094 | 1.07 ± 0.072 | 0.912 ± 0.055 | 1.02 ± 0.041 | 1.55 ± 0.17 | 1.04 ± 0.15 | 1.01 (active) |
| N#CC(=Cc1cc(Cl)ccc1OCc1c(F)cccc1Cl)c1nn(CCO)c(N)c1C#N | 1.37 ± 0.12 | 1.19 ± 0.072 | 0.806 ± 0.063 | 0.497 ± 0.03 | 0.931 ± 0.11 | 0.787 ± 0.049 | 0.164 (inactive) |
| CN1CCN(C(=O)c2cc(-c3ccccc3)nc3ccccc23)CC1 | 1.03 ± 0.11 | 0.906 ± 0.059 | 0.957 ± 0.043 | 0.941 ± 0.15 | 0.923 ± 0.051 | 0.884 ± 0.081 | 0.996 (active) |
| O=[N+]([O-])c1ccc(CN2c3ccccc3C3=C(CCCC3)C23CCCCC3)cc1 | 0.959 ± 0.074 | 1.04 ± 0.08 | 0.936 ± 0.1 | 0.951 ± 0.057 | 1.33 ± 0.16 | 1.6 ± 0.27 | 1.03 (active) |
| NC(=O)c1ccc(N2CCOCC2)c([N+](=O)[O-])c1 | 1.04 ± 0.087 | 1 ± 0.089 | 0.935 ± 0.026 | 0.984 ± 0.067 | 1.02 ± 0.05 | 1.01 ± 0.1 | 0.993 (active) |
| Cc1cc(C)c2c(c1)[C@@H](N(Cc1cc(C(F)(F)F)cc(C(F)(F)F)c1)c1nnn(C)n1)CCCN2C[C@H]1CC[C@H](C(=O)O)CC1 | 0.717 ± 0.054 | 0.861 ± 0.097 | 1.08 ± 0.036 | 0.985 ± 0.058 | 0.955 ± 0.033 | 1.09 ± 0.14 | 1.01 (active) |
| Cc1ccc(S(=O)(=O)N2CCC2)cc1 | 1.03 ± 0.11 | 0.756 ± 0.097 | 1.07 ± 0.1 | 1.02 ± 0.047 | 1.37 ± 0.22 | 1.51 ± 0.39 | 1.02 (active) |
| C=C1C(=O)OC2CC3(C)CCCC(C)C3=CC12 (stereo not drawn) | 0.85 ± 0.054 | 0.72 ± 0.068 | 0.685 ± 0.06 | 0.0319 ± 0.0039 | 0.738 ± 0.059 | 0.839 ± 0.15 | 0.73 (active) |
| CCCOc1ccc(C2NC(=O)NC(C)=C2C(=O)OC(C)C(C)(C)C)cc1OC (stereo not drawn) | 0.557 ± 0.033 | 1.04 ± 0.063 | 0.746 ± 0.052 | 0.478 ± 0.016 | 0.722 ± 0.077 | 0.656 ± 0.061 | 0.96 (active) |
| C/C(=C(\CCOP(=O)(O)O)SC(=O)c1ccccc1)N(C=O)Cc1cnc(C)nc1N [Prestw-654] | 1.03 ± 0.19 | 1.25 ± 0.15 | 1.1 ± 0.13 | 0.943 ± 0.031 | 1.04 ± 0.15 | 1.28 ± 0.14 | 0.974 (active) |
| C1=CC2CC1CC2CN1CCC(N2CCCCC2)CC1 (stereo not drawn) | 0.089 ± 0.0093 | 0.949 ± 0.072 | 1.26 ± 0.13 | 0.578 ± 0.038 | 1.69 ± 0.099 | 1.79 ± 0.17 | 0.989 (active) |
| O=C(c1ccc(OC(F)(F)F)cc1)N1CCC(Oc2cccnn2)CC1 | 1.04 ± 0.094 | 1.25 ± 0.1 | 0.926 ± 0.049 | 1.03 ± 0.073 | 1.08 ± 0.065 | 1.15 ± 0.087 | 1.01 (active) |
| NS(=O)(=O)c1ccc(F)cc1 | 0.947 ± 0.076 | 1.04 ± 0.076 | 0.997 ± 0.11 | 0.977 ± 0.031 | 1.24 ± 0.2 | 1.23 ± 0.17 | 1.02 (active) |
| O=C(NCCN1CCN(c2ccc(Cl)cc2)CC1)c1ccno1 | 0.933 ± 0.071 | 0.992 ± 0.082 | 2 ± 0.72 | 1.01 ± 0.05 | 1.24 ± 0.26 | 1.36 ± 0.49 | 0.96 (active) |
| CN(C)C/C=C/C(=O)Nc1cc2c(Nc3ccc(F)c(Cl)c3)ncnc2cc1O[C@H]1CCOC1 | 0.0842 ± 0.0066 | 0.28 ± 0.053 | 0.266 ± 0.033 | 0.0559 ± 0.0049 | 0.0747 ± 0.015 | 0.0463 ± 0.0039 | 0.56 (inactive) |
| CCOC(=O)[C@H](CCc1ccccc1)N[C@H]1CCc2ccccc2N(CC(=O)O)C1=O [Prestw-1129] | 1.13 ± 0.097 | 0.978 ± 0.079 | 0.941 ± 0.06 | 1.02 ± 0.045 | 1 ± 0.047 | 0.879 ± 0.087 | 0.994 (active) |
| COc1cccc(-n2c(SCc3ccc(F)cc3)nc3c([nH]c4ccccc43)c2=O)c1 | 0.568 ± 0.034 | 1.14 ± 0.077 | 0.693 ± 0.06 | 0.717 ± 0.033 | 1.33 ± 0.15 | 0.902 ± 0.13 | 0.972 (active) |
| NC(=O)c1cccnc1 | 0.89 ± 0.16 | 0.878 ± 0.33 | 1.03 ± 0.13 | 0.912 ± 0.034 | 0.984 ± 0.22 | 0.934 ± 0.14 | 1 (active) |
| O=C(CN1CCCCC1)NN=Cc1ccccc1OCc1ccccc1 | 0.948 ± 0.08 | 1.01 ± 0.1 | 0.927 ± 0.04 | 0.99 ± 0.1 | 1.02 ± 0.082 | 1.14 ± 0.18 | 0.995 (active) |
| CCOc1ccc(CN(CCc2ccc3c(c2)OCO3)Cc2cccc3ccccc23)cc1 | 0.73 ± 0.071 | 0.888 ± 0.074 | 1.07 ± 0.074 | 0.619 ± 0.061 | 0.908 ± 0.045 | 1.04 ± 0.18 | 0.998 (active) |
